Consider 40 compounds from ChEMBL document CHEMBL3988442, “University of Dundee, Small-Polar-MMV Screening Library” (2021).

SMILES strings stand for the structures.

The first assay deals with T1, Aspartate--tRNA(Asp/Asn) ligase (Mycobacterium tuberculosis (strain ATCC 25618 / H37Rv)) (UniProt P9WFW3).
T1 sequence (whole entry): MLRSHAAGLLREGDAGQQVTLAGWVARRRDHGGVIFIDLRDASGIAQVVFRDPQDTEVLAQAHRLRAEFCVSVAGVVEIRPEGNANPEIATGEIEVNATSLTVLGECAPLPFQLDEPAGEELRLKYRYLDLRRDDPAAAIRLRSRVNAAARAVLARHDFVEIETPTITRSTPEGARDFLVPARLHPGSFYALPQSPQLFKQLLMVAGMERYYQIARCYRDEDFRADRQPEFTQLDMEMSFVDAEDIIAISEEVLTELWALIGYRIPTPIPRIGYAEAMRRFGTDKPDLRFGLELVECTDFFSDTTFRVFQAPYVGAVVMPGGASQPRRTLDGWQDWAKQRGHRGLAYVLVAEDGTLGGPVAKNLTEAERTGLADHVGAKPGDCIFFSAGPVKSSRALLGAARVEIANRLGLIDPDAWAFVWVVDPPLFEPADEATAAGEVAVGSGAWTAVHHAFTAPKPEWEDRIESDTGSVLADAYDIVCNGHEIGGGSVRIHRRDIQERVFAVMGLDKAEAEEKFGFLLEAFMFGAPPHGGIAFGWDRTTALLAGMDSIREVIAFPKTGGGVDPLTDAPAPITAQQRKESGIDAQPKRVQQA
Put plainly: Assay for Asp RNA synthetase-1 from Mycobacterium tuberculosis. The format is functional. The arrangement: scale not given: direction of the effect not stated beside the values. Particulars: 30 µM.
Take `CN(C(=O)Cn1nc(-c2cccs2)ccc1=O)C1CCS(=O)(=O)C1` (stereo unspecified): the Percent Effect came to 1.02%.
On to `Cc1ccc(N2CCC3(CCN(C(N)=O)CC3)CC2)nn1`, for which the Percent Effect is 2.03%.
Same read-out and setting: the same measure for `O=C(N1CCCC1)N1CCO[C@H]2[C@@H](Oc3ccccn3)CC[C@@H]21`: -4.07%.
Same read-out and setting: the result for `O=C(c1ccc(F)c(F)c1)N1CCCC1CN1CCCC1` (stereo unspecified) reads -3.65%; that for `CCn1ccnc1CNCC1CCCN1c1cccnn1` (stereo unspecified), -8.36%; that for `CS(=O)(=O)c1ccccc1C(=O)NCC1Cc2ccccc2O1` (stereo unspecified), 9.98%.
As for `COCC(=O)N1CC[C@@H](O)[C@@H]1Cc1ccccc1`, the Percent Effect amounted to 4.62%.
On the same count and under the same terms, the same measure for `OC(COCc1cccs1)CN1CCC(c2ccn[nH]2)CC1` (stereo unspecified): 1.71%.
As for `COc1cccc(-c2nc(C)c(C(=O)N[C@@H](C)C(=O)O)s2)c1`, the Percent Effect is -1.66%.
In the case of `Cc1cc(=O)n2ncnc2n1CC(O)c1cc(F)ccc1F` (stereo unspecified), the Percent Effect is 3.44%.
Same read-out and setting: the same measure for `Cc1cccc(CN(Cc2ccc(C)o2)C2CC(C)(C)NC(C)(C)C2)n1`: -1.8%.
On to `CCN1CCOC(CNCc2ccccc2OCc2ccccn2)C1` (stereo unspecified), for which the Percent Effect was 3.85%.
On the same count and under the same terms, the result for `O=C(Nc1cccc(CN2CCOC2=O)c1)N1CCSCC1` reads -4.15%; that for `COCCNC(=O)Cn1nc(C(C)C)c2cnn(C(C)(C)C)c2c1=O`, -1.87%.
Still for that read-out and setting: the same measure for `CC(C)(C)c1nc(CN2CCCC2CCc2ccccc2)no1` (stereo unspecified): 2.52%; for `CCc1nc(CC(=O)NCC(Cc2ccc(F)cc2)C(N)=O)cs1` (stereo unspecified): 1.14%; for `Cc1nc(-c2cccc(C(=O)O)c2)cc(C2CCN(C(C)C)C2)n1` (stereo unspecified): -4.63%.
Consider `CCc1n[nH]c(C2CN(C(=O)c3ncoc3C(C)C)CCO2)n1` (stereo unspecified), for which the Percent Effect was determined as 2.8%.
Still for that read-out and setting: the same measure for `CC1CCCN(CCNC(=O)c2cncnc2C(C)C)C1` (stereo unspecified): 0.418%; for `Cc1noc([C@H]2C[C@H]3OCC[C@H]3N(S(=O)(=O)C3CC3)C2)n1`: 0.456%; for `CCOc1ccnc(N2CCN(C(=O)C(C)(C)C#N)CC2)n1`: 4.55%.

A further assay has as its target Shiga toxin 2 (Escherichia coli O157:H7) (UniProt P09385+P09386). Put plainly: E. coli 0.157:H7 Shiga Toxin SOP - stx2 screening assay. The assay is classed as functional. The arrangement: scale not given: direction of the effect not stated beside the values. Particulars: 30 µM.
`Cc1cccc(C(=O)NCc2ccc(S(N)(=O)=O)cc2)n1`: the Percent Effect was -16.4%.
Same read-out and setting: the result for `O=C(NCCNc1cnccn1)N1CCN(Cc2cccnc2)CC1` reads -68.8%; that for `COc1cccc2cc(CNC(=O)N3CCCC(O)C3)oc12` (stereo unspecified), -15.3%; that for `CS(=O)(=O)N1CCCC12CCCN(S(=O)(=O)c1ccc(F)cc1)C2` (stereo unspecified), 7.82%.
Regarding `CN(Cc1cccs1)C(=O)CS(=O)(=O)Cc1ccc(Cl)c(Cl)c1`, the Percent Effect was 0.473%.
Still for that read-out and setting: the same measure for `Clc1ccc(OCCN2CCN(CCn3cncn3)CC2)cc1`: -23.5%.
Same read-out and setting: the result for `O=C(Cc1csc(-c2ccco2)n1)N1CCN(c2cnccn2)CC1` reads -70.6%; that for `CC(O)CN1CCN(C(=O)c2cccn2Cc2ccncc2)CC1` (stereo unspecified), 13.7%.
Regarding `O=C(CSc1ccccc1Cl)NS(=O)(=O)c1ccc2c(c1)OCCO2`, the Percent Effect is -0.0514%.
As to `CCN(Cc1cccc2c1OCO2)C(=O)C(C)c1cccnc1` (stereo unspecified), the Percent Effect was -4.53%.
Same read-out and setting: the result for `O=C(Nc1cc(C(F)(F)F)c[nH]c1=O)N1CCCSCC1` reads 8.92%; that for `CCO[C@@H]1CO[C@@]2(CCCN(C(=O)COc3ccccc3OC)C2)C1`, -25.3%.
As for `O=C(c1ccc(N2CCCC2)nn1)N1CCCC(n2cccn2)C1` (stereo unspecified), the Percent Effect turned out to be 23.7%.
In the case of `Cc1cc(C)n(CCCNC(=O)[C@@H](C)NC(=O)OC(C)(C)C)n1`, the Percent Effect came to 12.1%.
For the compound `CCc1ncnc2c1CCN(Cc1ccccn1)CC2`, the Percent Effect was -29.9%.
Still for that read-out and setting: the same measure for `Cc1nccn1-c1cccc(C2CCCN(C3CCCCC3)C2)n1` (stereo unspecified): -8.84%.
On the same count and under the same terms, the same measure for `CCN(Cc1cccc(Cl)c1)Cn1nc(C)c2c(C)onc2c1=O`: 21.7%; for `CNC(=O)c1ccc(C(=O)N2CCCC2c2cnn(C)c2)cn1` (stereo unspecified): -8.21%.
On the same count and under the same terms, the same measure for `CN1C(=O)CC(c2cnn(C)c2)C12CCN(C(=O)C1CC=CC1)CC2` (stereo unspecified): -0.198%; for `CN(C(=O)Cn1nc(-c2cccs2)ccc1=O)C1CCS(=O)(=O)C1` (stereo unspecified): -35.1%.
Take `Cc1ccc(N2CCC3(CCN(C(N)=O)CC3)CC2)nn1`: the Percent Effect was -2.18%.
On the same count and under the same terms, the result for `O=C(N1CCCC1)N1CCO[C@H]2[C@@H](Oc3ccccn3)CC[C@@H]21` reads -9.25%; that for `O=C(c1ccc(F)c(F)c1)N1CCCC1CN1CCCC1` (stereo unspecified), -41.7%; that for `CCn1ccnc1CNCC1CCCN1c1cccnn1` (stereo unspecified), 6.68%.
As to `CS(=O)(=O)c1ccccc1C(=O)NCC1Cc2ccccc2O1` (stereo unspecified), the Percent Effect is -13%.
On to `COCC(=O)N1CC[C@@H](O)[C@@H]1Cc1ccccc1`, for which the Percent Effect is 3.46%.
As for `OC(COCc1cccs1)CN1CCC(c2ccn[nH]2)CC1` (stereo unspecified), the Percent Effect is -8.34%.
Regarding `COc1cccc(-c2nc(C)c(C(=O)N[C@@H](C)C(=O)O)s2)c1`, the Percent Effect is -52%.
On the same count and under the same terms, the same measure for `Cc1cc(=O)n2ncnc2n1CC(O)c1cc(F)ccc1F` (stereo unspecified): 1.57%; for `Cc1cccc(CN(Cc2ccc(C)o2)C2CC(C)(C)NC(C)(C)C2)n1`: 3.65%; for `CCN1CCOC(CNCc2ccccc2OCc2ccccn2)C1` (stereo unspecified): 23.9%.
On to `O=C(Nc1cccc(CN2CCOC2=O)c1)N1CCSCC1`, for which the Percent Effect is -52.5%.
For the compound `COCCNC(=O)Cn1nc(C(C)C)c2cnn(C(C)(C)C)c2c1=O`, the Percent Effect came to 5.6%.
For the compound `CC(C)(C)c1nc(CN2CCCC2CCc2ccccc2)no1` (stereo unspecified), the Percent Effect was 14.9%.
Still for that read-out and setting: the same measure for `CCc1nc(CC(=O)NCC(Cc2ccc(F)cc2)C(N)=O)cs1` (stereo unspecified): 3.77%.
Turning to `Cc1nc(-c2cccc(C(=O)O)c2)cc(C2CCN(C(C)C)C2)n1` (stereo unspecified), the Percent Effect worked out at 4.12%.
On the same count and under the same terms, the result for `CCc1n[nH]c(C2CN(C(=O)c3ncoc3C(C)C)CCO2)n1` (stereo unspecified) reads -12.1%.
On the same count and under the same terms, the result for `CC1CCCN(CCNC(=O)c2cncnc2C(C)C)C1` (stereo unspecified) reads -17.1%; that for `Cc1noc([C@H]2C[C@H]3OCC[C@H]3N(S(=O)(=O)C3CC3)C2)n1`, 19.9%; that for `CCOc1ccnc(N2CCN(C(=O)C(C)(C)C#N)CC2)n1`, 37.3%.
